Laboratory results taken from publication PMC7862700, “An all-to-all approach to the identification of sequence-specific readers for epigenetic DNA modifications on cytosine”.

Legend:
Assay in all cases: DAPPL (digital affinity profiling via proximity ligation, sequencing); 10 mM Tris-HCl pH 7.5, 50 mM NaCl, 1 mM DTT, 4% glycerol, room temperature, 30 min; GST-TFs on glutathione beads, 16-mer random dsDNA library, 0.1% formaldehyde crosslink after washing; high values mean tight binding
Settings in all cases: protein: recombinant; tags: N-terminal GST; dsDNA, one strand shown
[1] = molecular target: T1, FLI1 (Homo sapiens, UniProt Q01543 1-452)
T1 sequence: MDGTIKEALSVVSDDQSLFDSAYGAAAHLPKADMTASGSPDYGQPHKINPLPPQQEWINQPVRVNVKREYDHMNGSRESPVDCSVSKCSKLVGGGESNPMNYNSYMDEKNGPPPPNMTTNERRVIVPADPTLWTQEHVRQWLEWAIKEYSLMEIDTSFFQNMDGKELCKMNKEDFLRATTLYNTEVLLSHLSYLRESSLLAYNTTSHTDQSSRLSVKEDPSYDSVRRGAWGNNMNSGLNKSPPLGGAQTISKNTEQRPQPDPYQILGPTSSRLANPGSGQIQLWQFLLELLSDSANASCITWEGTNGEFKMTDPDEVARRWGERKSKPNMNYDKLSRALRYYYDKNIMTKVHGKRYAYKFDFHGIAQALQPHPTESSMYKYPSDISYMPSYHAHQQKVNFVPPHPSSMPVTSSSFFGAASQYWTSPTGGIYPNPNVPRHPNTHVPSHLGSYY
In short: (§1)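 The binding signal reported is, for every hexamer, its read frequency for a factor over its read frequency for the tag-only sample. Reads came from pools of yeast-expressed, GST-fused human transcription factors on glutathione beads, barcoded with DNA and mixed with that sample, which were incubated with 200 nmole of a random double-stranded 16-mer DNA library in Tris/NaCl/DTT/glycerol buffer at room temperature for 30 min. After washing, the pools were crosslinked with 0.1% formaldehyde, proximity-ligated with BsaI/T4 ligase for 1 h at 37 °C, PCR-amplified and sequenced on an Illumina NextSeq500.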

[2] = molecular target: T2, ELK1 (Homo sapiens, UniProt P19419 1-428)
T2 sequence: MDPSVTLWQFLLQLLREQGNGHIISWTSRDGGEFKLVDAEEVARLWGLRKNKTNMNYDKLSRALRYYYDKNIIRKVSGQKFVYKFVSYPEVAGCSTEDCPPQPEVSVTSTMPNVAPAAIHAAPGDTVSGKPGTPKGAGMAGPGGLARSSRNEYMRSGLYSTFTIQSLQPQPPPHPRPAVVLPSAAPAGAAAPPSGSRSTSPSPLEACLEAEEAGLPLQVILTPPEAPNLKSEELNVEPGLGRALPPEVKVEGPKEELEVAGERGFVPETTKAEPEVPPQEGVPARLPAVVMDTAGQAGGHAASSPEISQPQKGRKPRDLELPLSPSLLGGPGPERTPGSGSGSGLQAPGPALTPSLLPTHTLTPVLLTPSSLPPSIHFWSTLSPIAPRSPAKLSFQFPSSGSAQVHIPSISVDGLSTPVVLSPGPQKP
In short: as §1

[3] = molecular target: T3, GABPA (Homo sapiens, UniProt Q06546 1-454)
T3 sequence: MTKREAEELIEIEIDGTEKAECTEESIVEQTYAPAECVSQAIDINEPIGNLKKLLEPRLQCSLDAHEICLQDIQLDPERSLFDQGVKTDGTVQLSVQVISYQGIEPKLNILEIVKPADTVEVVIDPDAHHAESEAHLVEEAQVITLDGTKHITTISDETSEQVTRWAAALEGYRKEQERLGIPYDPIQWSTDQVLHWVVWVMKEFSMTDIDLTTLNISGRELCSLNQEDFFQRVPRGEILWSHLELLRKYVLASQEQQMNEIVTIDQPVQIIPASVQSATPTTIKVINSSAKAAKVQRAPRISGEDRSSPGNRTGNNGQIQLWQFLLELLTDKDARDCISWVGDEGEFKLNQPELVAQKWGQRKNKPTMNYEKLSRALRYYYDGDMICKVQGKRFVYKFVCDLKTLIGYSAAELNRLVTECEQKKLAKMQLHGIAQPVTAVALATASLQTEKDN
In short: as §1

[4] = molecular target: T4, ERG (Homo sapiens, UniProt P11308 1-479)
T4 sequence: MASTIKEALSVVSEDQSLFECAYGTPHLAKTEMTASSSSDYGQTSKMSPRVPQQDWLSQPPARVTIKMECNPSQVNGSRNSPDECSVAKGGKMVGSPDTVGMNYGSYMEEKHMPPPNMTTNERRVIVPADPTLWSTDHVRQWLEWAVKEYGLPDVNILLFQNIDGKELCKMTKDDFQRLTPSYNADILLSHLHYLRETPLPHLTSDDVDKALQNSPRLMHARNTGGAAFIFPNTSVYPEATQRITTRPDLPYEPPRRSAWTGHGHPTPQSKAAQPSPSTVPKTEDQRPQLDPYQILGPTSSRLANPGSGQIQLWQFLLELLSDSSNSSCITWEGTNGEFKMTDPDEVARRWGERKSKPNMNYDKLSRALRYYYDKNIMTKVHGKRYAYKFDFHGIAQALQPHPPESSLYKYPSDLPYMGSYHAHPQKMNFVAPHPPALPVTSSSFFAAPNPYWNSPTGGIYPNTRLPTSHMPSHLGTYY
In short: as §1

[5] = molecular target: ELF1 (Homo sapiens, UniProt P32519 1-619)
ELF1, sequence (P32519 whole entry): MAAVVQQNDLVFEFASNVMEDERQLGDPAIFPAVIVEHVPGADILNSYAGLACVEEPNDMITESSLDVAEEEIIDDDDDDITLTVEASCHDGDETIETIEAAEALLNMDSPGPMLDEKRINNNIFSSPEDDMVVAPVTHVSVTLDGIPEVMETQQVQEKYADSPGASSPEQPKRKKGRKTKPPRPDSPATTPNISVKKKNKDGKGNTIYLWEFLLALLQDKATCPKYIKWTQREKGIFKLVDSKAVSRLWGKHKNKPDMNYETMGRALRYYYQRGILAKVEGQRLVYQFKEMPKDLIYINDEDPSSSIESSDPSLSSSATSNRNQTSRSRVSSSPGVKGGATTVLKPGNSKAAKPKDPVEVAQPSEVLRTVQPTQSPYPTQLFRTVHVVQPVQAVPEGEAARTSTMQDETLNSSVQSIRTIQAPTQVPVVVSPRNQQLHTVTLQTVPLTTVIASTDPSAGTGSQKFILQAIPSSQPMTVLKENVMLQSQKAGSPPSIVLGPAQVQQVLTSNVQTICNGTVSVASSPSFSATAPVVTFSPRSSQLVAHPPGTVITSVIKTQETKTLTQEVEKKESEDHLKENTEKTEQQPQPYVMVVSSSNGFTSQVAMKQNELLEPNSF
In short: as §1

[6] = molecular target: T5, EHF (Homo sapiens, UniProt Q9NZC4 1-300)
T5 sequence: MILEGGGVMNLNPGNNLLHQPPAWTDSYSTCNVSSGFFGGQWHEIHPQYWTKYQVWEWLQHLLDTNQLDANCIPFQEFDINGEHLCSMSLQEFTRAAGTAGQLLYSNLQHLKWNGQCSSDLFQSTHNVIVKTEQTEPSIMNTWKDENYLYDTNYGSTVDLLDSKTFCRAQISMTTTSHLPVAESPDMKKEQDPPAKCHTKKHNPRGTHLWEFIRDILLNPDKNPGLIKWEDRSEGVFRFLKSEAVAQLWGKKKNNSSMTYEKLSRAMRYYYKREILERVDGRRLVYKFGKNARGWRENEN
In short: as §1

[7] = molecular target: SPI1 (Homo sapiens, UniProt P17947 1-270)
In short: as §1

[8] = molecular target: SPIB (Homo sapiens, UniProt Q01892 1-262)
SPIB, sequence (Q01892 whole entry): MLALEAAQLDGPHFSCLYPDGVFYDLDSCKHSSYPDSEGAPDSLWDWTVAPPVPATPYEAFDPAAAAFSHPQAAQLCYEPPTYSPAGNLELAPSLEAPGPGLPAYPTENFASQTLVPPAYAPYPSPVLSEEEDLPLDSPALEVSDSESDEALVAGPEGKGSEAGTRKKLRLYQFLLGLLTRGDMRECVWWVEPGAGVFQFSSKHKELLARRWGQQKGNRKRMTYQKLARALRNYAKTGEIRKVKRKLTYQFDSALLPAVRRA
In short: as §1

[9] = molecular target: T6, ELK3 (Homo sapiens, UniProt P41970 1-407)
T6 sequence: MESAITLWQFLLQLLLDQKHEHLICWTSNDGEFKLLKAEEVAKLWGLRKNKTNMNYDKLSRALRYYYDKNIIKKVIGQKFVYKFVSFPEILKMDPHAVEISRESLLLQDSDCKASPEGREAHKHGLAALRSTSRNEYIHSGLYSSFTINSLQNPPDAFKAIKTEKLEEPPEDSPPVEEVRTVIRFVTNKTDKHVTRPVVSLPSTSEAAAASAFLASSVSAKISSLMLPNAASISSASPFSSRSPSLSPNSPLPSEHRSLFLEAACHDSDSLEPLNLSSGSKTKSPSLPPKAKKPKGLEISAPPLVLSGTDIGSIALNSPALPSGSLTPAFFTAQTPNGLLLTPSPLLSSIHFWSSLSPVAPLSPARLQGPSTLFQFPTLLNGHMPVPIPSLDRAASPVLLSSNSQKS
In short: as §1

Row | Sequence | binding signal [1] | binding signal [2] | binding signal [3] | binding signal [4] | binding signal [5] | binding signal [6] | binding signal [7] | binding signal [8] | binding signal [9]
1 | CACAAT | 1.12 fold enrichment (6-mer frequency, TF over GST control) | 1.07 fold enrichment (6-mer frequency, TF over GST control) | 1.12 fold enrichment (6-mer frequency, TF over GST control) | 1.11 fold enrichment (6-mer frequency, TF over GST control) | 1.17 fold enrichment (6-mer frequency, TF over GST control) | 1.07 fold enrichment (6-mer frequency, TF over GST control) | 1.02 fold enrichment (6-mer frequency, TF over GST control) | 1.16 fold enrichment (6-mer frequency, TF over GST control) | 1.26 fold enrichment (6-mer frequency, TF over GST control)
2 | CACGAC | 1.27 fold enrichment (6-mer frequency, TF over GST control) | 1.29 fold enrichment (6-mer frequency, TF over GST control) | 1.33 fold enrichment (6-mer frequency, TF over GST control) | 1.22 fold enrichment (6-mer frequency, TF over GST control) | 1.21 fold enrichment (6-mer frequency, TF over GST control) | 1.28 fold enrichment (6-mer frequency, TF over GST control) | 1.14 fold enrichment (6-mer frequency, TF over GST control) | 1.23 fold enrichment (6-mer frequency, TF over GST control) | 1.29 fold enrichment (6-mer frequency, TF over GST control)
3 | ATAAAC | 1.22 fold enrichment (6-mer frequency, TF over GST control) | 1.16 fold enrichment (6-mer frequency, TF over GST control) | 1.11 fold enrichment (6-mer frequency, TF over GST control) | 1.11 fold enrichment (6-mer frequency, TF over GST control) | 1.14 fold enrichment (6-mer frequency, TF over GST control) | 1.07 fold enrichment (6-mer frequency, TF over GST control) | 1.14 fold enrichment (6-mer frequency, TF over GST control) | 1.19 fold enrichment (6-mer frequency, TF over GST control) | 1.14 fold enrichment (6-mer frequency, TF over GST control)
4 | GTAACA | 1.24 fold enrichment (6-mer frequency, TF over GST control) | 1.1 fold enrichment (6-mer frequency, TF over GST control) | 1.05 fold enrichment (6-mer frequency, TF over GST control) | 1.06 fold enrichment (6-mer frequency, TF over GST control) | 1.13 fold enrichment (6-mer frequency, TF over GST control) | 1.21 fold enrichment (6-mer frequency, TF over GST control) | 1.12 fold enrichment (6-mer frequency, TF over GST control) | 1.03 fold enrichment (6-mer frequency, TF over GST control) | 1.19 fold enrichment (6-mer frequency, TF over GST control)
5 | CGTCTC | 1.41 fold enrichment (6-mer frequency, TF over GST control) | 1.36 fold enrichment (6-mer frequency, TF over GST control) | 1.49 fold enrichment (6-mer frequency, TF over GST control) | 1.31 fold enrichment (6-mer frequency, TF over GST control) | 1.53 fold enrichment (6-mer frequency, TF over GST control) | 1.41 fold enrichment (6-mer frequency, TF over GST control) | 1.36 fold enrichment (6-mer frequency, TF over GST control) | 1.61 fold enrichment (6-mer frequency, TF over GST control) | 1.63 fold enrichment (6-mer frequency, TF over GST control)
6 | TAGGTT | 1.13 fold enrichment (6-mer frequency, TF over GST control) | 1.04 fold enrichment (6-mer frequency, TF over GST control) | 1 fold enrichment (6-mer frequency, TF over GST control) | 1.11 fold enrichment (6-mer frequency, TF over GST control) | 1.08 fold enrichment (6-mer frequency, TF over GST control) | 1.08 fold enrichment (6-mer frequency, TF over GST control) | 1.14 fold enrichment (6-mer frequency, TF over GST control) | 1.13 fold enrichment (6-mer frequency, TF over GST control) | 1.16 fold enrichment (6-mer frequency, TF over GST control)
7 | CGCCGC | 1.35 fold enrichment (6-mer frequency, TF over GST control) | 1.1 fold enrichment (6-mer frequency, TF over GST control) | 1.19 fold enrichment (6-mer frequency, TF over GST control) | 1.06 fold enrichment (6-mer frequency, TF over GST control) | 1.14 fold enrichment (6-mer frequency, TF over GST control) | 1.27 fold enrichment (6-mer frequency, TF over GST control) | 1.11 fold enrichment (6-mer frequency, TF over GST control) | 1.11 fold enrichment (6-mer frequency, TF over GST control) | 1.32 fold enrichment (6-mer frequency, TF over GST control)
8 | TCCACC | 1.22 fold enrichment (6-mer frequency, TF over GST control) | 1.18 fold enrichment (6-mer frequency, TF over GST control) | 1.21 fold enrichment (6-mer frequency, TF over GST control) | 1.19 fold enrichment (6-mer frequency, TF over GST control) | 1.2 fold enrichment (6-mer frequency, TF over GST control) | 1.28 fold enrichment (6-mer frequency, TF over GST control) | 1.19 fold enrichment (6-mer frequency, TF over GST control) | 1.3 fold enrichment (6-mer frequency, TF over GST control) | 1.18 fold enrichment (6-mer frequency, TF over GST control)
